In PubChem BioAssay AID602405 (Broad Institute, 2012):
About 350 (0.097%) of roughly 360,000 compounds were called active. This excerpt belongs to a sample that is enriched for actives. Values without a mark were called inactive. Cut-off read from the data, not from the text of the source: active = inhibition above about 16% (passing the limit was not always enough); inconclusive = no clear call, values can overlap the other calls; inactive = below that.

system: UDP-N-acetylbacillosamine N-acetyltransferase PglD (Campylobacter jejuni); experiment: blockers of PglD enzyme activity – biochemical, DTNB colorimetric, single point, primary screen (AID 602405); details: purified PglD enzyme, DTNB colorimetric CoA detection; at 12.5 µM; active compounds read high

Row | Compound | inhibition
1 | C[C@@H]1CN([C@@H](C)CO)C(=O)c2cc(C#CCN(C)C)cnc2O[C@@H]1CN(C)Cc1ccccn1 | 3.09%
2 | CO[C@@H]1CC[C@@H]2CCOc3ccc(C#N)cc3C(=O)N(C)C[C@@H](OC)[C@@H](C)C(=O)N(C)C[C@H]1O2 | 2.01%
3 | CCOc1ccc(OCc2ccc(C(=O)N(C)c3ccccc3)o2)cc1 | 27.6% (active)
4 | COCC#Cc1ccc2c(c1)O[C@@H](CN(C)C(C)=O)[C@H](C)CN([C@H](C)CO)S2(=O)=O | 2.69%
5 | C[C@H]1CN([C@@H](C)CO)C(=O)c2cc(N(C)C)ccc2O[C@@H]1CN(C)S(=O)(=O)c1ccc(Cl)cc1 | 14.8%
6 | COc1ccc(S(=O)(=O)Nc2cccc3c2O[C@@H](CN(C)C(=O)NC(C)C)[C@H](C)CN([C@@H](C)CO)C3=O)cc1 | 3.51%
7 | C[C@H]1CCCCO[C@@H](CN(C)C(=O)Nc2cccc3ccccc23)[C@@H](C)CN([C@@H](C)CO)C(=O)c2cc(NS(=O)(=O)c3ccc(Cl)cc3)ccc2O1 | 19.9%
8 | C[C@@H]1CN([C@H](C)CO)S(=O)(=O)c2ccc(C#Cc3ccccc3F)cc2O[C@@H]1CN(C)C(=O)c1ccc2c(c1)OCO2 | -1.88%
9 | COCC(=O)Nc1ccc2c(c1)C(=O)N(C)[C@H]1CC[C@@H](CC(=O)Nc3cn(C)nc3C)O[C@@H]1CO2 | 2.19%
10 | CC(=O)Nc1ccc(OC(=O)COc2ccc(Br)cc2)cc1 | 83.3% (active)
11 | CCCc1cn(CC[C@@H]2CC[C@H](NS(=O)(=O)c3ccccc3Cl)[C@H](CO)O2)nn1 | -0.55%
12 | CO[C@@H]1CN(C)C(=O)c2cc(NC(=O)C3CCC3)ccc2OC[C@H](C)N(Cc2nccs2)C[C@H]1C | 0.477%
13 | CSCCC(NC(=O)c1ccccc1)C(=O)N1CCCCCCC1 (stereo not given) | 6.24%
14 | Cc1ccc(C(=O)N/C(=C/c2cccnc2)C(=O)O)cc1 | -2.85%
15 | COc1cccc(S(=O)(=O)N[C@H]2C=C[C@H](CC(=O)NC3Cc4ccccc4C3)O[C@@H]2CO)c1 | -1.14%
16 | O=C1c2ccccc2S(=O)(=O)N1Cc1c(F)cccc1Cl | -4.6%
17 | C[C@@H]1CN([C@@H](C)CO)C(=O)c2cc(NC(=O)Cc3ccccc3)ccc2O[C@@H](C)CCCCO[C@H]1CN(C)C(=O)Nc1cccc2ccccc12 | -0.256%
18 | CN1C(=O)c2cc(NC(=O)c3cccc(F)c3)ccc2OC[C@@H]2O[C@H](CC(=O)N3CCc4ccccc4C3)CC[C@@H]21 | -1.96%
19 | Cc1noc(C)c1NC(=O)N(C)C[C@H]1Oc2c(NS(=O)(=O)c3cccs3)cccc2C(=O)N([C@@H](C)CO)C[C@@H]1C | 0.536%
20 | Cc1ccc(NC(=O)CNCc2ccccn2)cc1S(=O)(=O)N(C)C | 20.4% (active)
21 | C[C@H]1CCCCO[C@H](CN(C)CC2CC2)[C@@H](C)CN([C@@H](C)CO)C(=O)c2cc(NS(C)(=O)=O)ccc2O1 | 32%
22 | Cc1noc(C)c1S(=O)(=O)N(C)C[C@@H]1Oc2ccc(NC(=O)C3CC3)cc2CC(=O)N([C@@H](C)CO)C[C@@H]1C | -3.27%

Row | Compound | inhibition
23 | CN(C)/C=C1\C=C(c2ccccc2)OC1=O | -0.491%
24 | C[C@@H]1CN([C@@H](C)CO)C(=O)c2cc(C3=CCCCC3)cnc2O[C@H]1CN(C)CC1CCOCC1 | 4.78%
25 | CCCN1C[C@H](C)[C@@H](OC)CN(C)C(=O)c2ccc(NC(=O)C3CCOCC3)cc2OC[C@H]1C | 0.0955%
26 | CC(NC(=O)c1ccc(Cl)cc1)C(=O)N1CCCCC1 (stereo not given) | 24% (active)
27 | CCCCC(=O)Nc1ccc(C(=O)NCCCn2ccnc2)cc1 | 20.6% (active)
28 | COc1ccc(S(=O)(=O)N[C@@H]2CC[C@H](CC(=O)N3CCc4ccccc4C3)O[C@H]2CO)cc1 | -0.563%
29 | CCCNC(=O)N1C[C@@H](O)COC[C@@H]2O[C@@H](CC(=O)O)CC[C@H]21 | -1.59%
30 | COCCNC(=O)C[C@H]1CC[C@@H]2[C@H](COc3ccc(NC(=O)Nc4cccc(F)c4)cc3C(=O)N2C)O1 | 0.139%
31 | C[C@@H]1CCCCO[C@@H](CN(C)S(=O)(=O)c2ccccc2)[C@H](C)CN([C@H](C)CO)C(=O)c2cc(NC(=O)CCC(F)(F)F)ccc2O1 | 0.918%
32 | C[C@H]1CN([C@@H](C)CO)C(=O)Cc2cc(NC(=O)c3ccncc3)ccc2O[C@@H]1CN(C)C(=O)Nc1ccccc1 | 3.86%
33 | C[C@@H]1CN([C@H](C)CO)S(=O)(=O)c2ccc(C#CCC3CCCC3)cc2O[C@H]1CN(C)Cc1ccc(C(=O)O)cc1 | 6.4%
34 | CCCOc1ccc(F)cc1-c1cc(C(=O)NCc2ccc(F)cc2)[nH]n1 | 4.69%
35 | C[C@@H]1CN([C@H](C)CO)S(=O)(=O)c2ccc(/C=C/c3ccccc3)cc2O[C@@H]1CN(C)C(=O)Nc1ccc(F)cc1 | 4.65%
36 | N#C[C@H]1[C@@H](c2ccc(-c3ccccc3F)cc2)[C@H](CO)N1C(=O)c1ccccn1 | -0.127%
37 | C[C@@H]1CN([C@H](C)CO)C(=O)Cc2cc(NC(=O)C3CCCCC3)ccc2O[C@@H]1CN(C)S(C)(=O)=O | 56.5%
38 | CCCC#Cc1cnc2c(c1)C(=O)N([C@H](C)CO)C[C@H](C)[C@H](CN(C)C(=O)Cc1ccncc1)O2 | 0.18%
39 | Cc1ccc(S(=O)(=O)N2CCC(C(=O)N3CCCCCCC3)CC2)cc1 | -2.53%
40 | C[C@@H]1CN([C@@H](C)CO)C(=O)c2cc(N(C)C)ccc2O[C@@H](C)CCCCO[C@H]1CN(C)C(=O)CCCN(C)C | 2.35%
41 | COc1ccc(NC(=O)N(C)C[C@H]2OCCCC[C@@H](C)Oc3ccc(NC(=O)NC4CCCCC4)cc3C(=O)N([C@@H](C)CO)C[C@H]2C)cc1 | 4.17%
42 | CCCC#Cc1ccc([C@H]2[C@@H](CO)N(C(=O)C3CC3)[C@H]2C#N)cc1 | 0.491%
43 | O=C(NCC[C@@H]1CC[C@@H](NC(=O)Nc2cc(F)ccc2F)[C@H](CO)O1)Nc1ccc(Cl)cc1 | 0.614%
44 | COc1ccccc1CNC(=O)C[C@@H]1CC[C@@H]2[C@@H](COc3ccc(NC(=O)Nc4ccc(F)c(F)c4)cc3C(=O)N2C)O1 | 0.834%

Row | Compound | inhibition
45 | O=C(NC[C@@H]1[C@H](c2ccccc2)[C@H](CO)N1CC1CCCC1)c1cccnc1 | 1.03%
46 | Cc1noc(C)c1NC(=O)Nc1ccc2c(c1)C(=O)N([C@@H](C)CO)C[C@H](C)[C@H](CN(C)Cc1ccc(C(=O)O)cc1)OCCCC[C@@H](C)O2 | 0.986%
47 | COc1ccc(CN(C)C[C@@H]2OCCCC[C@H](C)Oc3ccc(NS(C)(=O)=O)cc3C(=O)N([C@@H](C)CO)C[C@H]2C)cc1 | -1.59%
48 | C[C@@H]1CN([C@@H](C)CO)C(=O)c2cc(NC(=O)CCCN(C)C)ccc2O[C@@H](C)CCCCO[C@H]1CN(C)Cc1ccc2c(c1)OCO2 | -1.38%
49 | CCOC(=O)CSC1=C(C#N)C(c2sccc2C)CC(=O)N1 (stereo not given) | -0.988%
50 | COC(=O)C[C@@H]1C[C@H]2c3cc(NC(=O)CN(C)C)ccc3O[C@H]2[C@H](CO)O1 | 1.44%
51 | CC(=O)N1C[C@@H]2[C@H](c3ccccc31)[C@H](CO)N2Cc1ccc(Cl)cc1 | 2.15%
52 | O=C(C[C@@H]1CC[C@@H]2[C@H](COC[C@H](O)CN2Cc2cccc(F)c2)O1)NCc1ccncc1 | -0.388%
53 | Cc1noc(C)c1S(=O)(=O)Nc1ccc2c(c1)C(=O)N([C@@H](C)CO)C[C@@H](C)[C@H](CN(C)Cc1ccc(-c3ccccc3)cc1)O2 | -0.726%
54 | Cc1noc(C)c1NC(=O)N(C)C[C@@H]1Oc2ccc(NS(C)(=O)=O)cc2C(=O)N([C@H](C)CO)C[C@@H]1C | -1.3%
55 | CCCC(=O)Nc1ccc2c(c1)C(=O)N(C)[C@H]1CC[C@@H](CC(=O)NCc3cccc(F)c3)O[C@H]1CO2 | 0.49%
56 | OC[C@H]1[C@@H](c2ccc(/C=C/c3ccccc3)cc2)[C@H]2CN(Cc3cccnc3)CCCCN21 | -0.638%
57 | CN1CCN(C(=O)C[C@@H]2C=C[C@@H](NS(=O)(=O)c3cccc(F)c3)[C@@H](CO)O2)CC1 | -7.9%
58 | O=C(Nc1ccccc1)N[C@@H]1CC[C@H](CCn2cc(C3(O)CCCC3)nn2)O[C@@H]1CO | 2.19%
59 | C=CC1=C(C(=O)O)N2C(=O)[C@@H](NC(=O)/C(=N\OCC(=O)O)c3csc(N)n3)[C@H]2SC1 | -2.51%
60 | C[C@@H]1CCCCO[C@@H](CN(C)C(=O)Cc2ccccc2)[C@@H](C)CN([C@@H](C)CO)C(=O)c2cc(NC(=O)c3ccccc3)ccc2O1 | -0.412%
61 | Cc1noc(C)c1NC(=O)N(C)C[C@H]1OCCCC[C@H](C)Oc2ccc(NC(=O)Nc3ccc4c(c3)OCO4)cc2C(=O)N([C@H](C)CO)C[C@@H]1C | 3.46%
62 | COc1cccc(-c2ccc3c(c2)O[C@H](CN(C)Cc2ccncc2)[C@H](C)CN([C@H](C)CO)S3(=O)=O)c1 | -0.814%
63 | O=C(c1cccc(Cl)c1)N1CCN(Cc2ccccc2)CC1 | -4.44%
64 | CC(C)C#Cc1ccc([C@@H]2[C@@H](CO)N3CCCCN(C(=O)c4ccc5c(c4)OCO5)C[C@H]23)cc1 | -1.45%
65 | O=C(C[C@@H]1CC[C@@H](NC(=O)C2CC2)[C@H](CO)O1)NCc1ccncc1 | -0.635%
